Cycloheximide cs: counter-screen for Shiga toxin inhibitors: cycloheximide protein synthesis inhibition; cell reporter, cycloheximide protein synthesis inhibition counterscreen; max response, %; 300,000 tested, 12% active; in the data active = max response mostly above about 13%, no sharp cut-off; inactive = mostly below about 14%; also: read at 38.3 µM for the half of the compounds with a filed dose; 0% is about no effect
NS1 inh: blocks influenza NS1 protein function | 270,000 tested, 0.4% active | Potency, µM (highest dose often 46.1 µM), for inactives: top-dose activity, positive = more growth; calls by dose curve; also: potency is read from the fitted curve at half-maximal effect; actives are rising curves; nearly all actives have a fitted effect of over 50% in size
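OD600 was taken as the measure of yeast growth restored by compound in an NS1-expressing S. cerevisiae strain. Cells had been washed out of glucose medium and diluted 1:100 into galactose -URA medium, pH 6.0.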
AmpC inh detg: blocks E. coli AmpC beta-lactamase in detergent assay; P00811; Potency, µM (highest dose often 114 µM), inactives show top-dose activity change, negative = inhibition, hits mostly inhibitors; 370,000 tested, 0.041% active; AmpC hydrolysis of nitrocefin, absorbance 480 nm, 0.01% Triton;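 also: potency is read from the fitted curve at half-maximal effect; 0% = no-compound wells and -100% = no-enzyme wells; nearly all actives have a fitted effect of over 25% in size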
Target sequence (P00811 whole entry, looked up): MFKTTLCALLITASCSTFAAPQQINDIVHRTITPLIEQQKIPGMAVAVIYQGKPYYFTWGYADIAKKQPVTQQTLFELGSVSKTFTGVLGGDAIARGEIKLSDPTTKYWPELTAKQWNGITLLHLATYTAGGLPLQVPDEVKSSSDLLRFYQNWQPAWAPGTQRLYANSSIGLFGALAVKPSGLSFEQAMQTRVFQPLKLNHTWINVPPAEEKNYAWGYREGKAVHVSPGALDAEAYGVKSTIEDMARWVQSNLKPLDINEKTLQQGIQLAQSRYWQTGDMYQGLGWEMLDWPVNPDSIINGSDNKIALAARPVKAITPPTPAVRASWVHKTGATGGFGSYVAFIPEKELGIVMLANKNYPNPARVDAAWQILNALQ
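AmpC (5.3 nM in the dispensed reagent) in 20 mM phosphate pH 7.0 with 0.01% (detergent screen) or 0.0001% Triton X-100 was preincubated with compounds for 15 min at room temperature. Nitrocefin was then added from an 800 uM solution, and hydrolysis was followed at 480 nm.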
Shiga toxin inh: Shiga toxin inhibition; Vero cells, Shiga toxin protein synthesis inhibition reporter; inhibition, % at 38.7 µM; 290,000 tested, 9.2% active; in the data active = inhibition mostly above about 28%, no sharp cut-off; inactive = mostly below about 43%; also: 0% is about no effect
AmpC inh no detg: inhibitors of E. coli AmpC beta-lactamase without detergent | P00811 | 330,000 tested, 0.52% active | Potency, µM (doses to about 57.1 µM), inactives show at the highest dose activity change, negative = inhibition, usual class: inhibitors | AmpC nitrocefin hydrolysis, absorbance 480 nm, 0.0001% Triton;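 also: potency is read from the fitted curve at half-maximal effect; plate controls were no compound for no effect and no enzyme for full effect; nearly all actives have a fitted effect of over 20% in size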
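20 mM phosphate pH 7.0 + 0.01% (detergent screen) or 0.0001% Triton X-100; 5.3 nM AmpC reagent; cpd preinc 15 min RT; nitrocefin (800 uM stock) to start; A480 q20 s × 4 min; Activity was normalised to no-enzyme and no-compound control wells.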
Starred values were filed as active, the others as inactive; ? = inconclusive; nt = no result given; + = active, no number. The full list was thinned out, with hits kept by preference. Unless noted, calls follow the shape of the dose curve; as a rule, active = well fitted curve in the direction sought with a large enough effect; inconclusive = small, poorly fitted or top-dose-only effect, or another doubt; inactive = no such curve, though single readings can be large; an effect the other way counts as inactive or inconclusive.

SMILES	Cycloheximide cs	NS1 inh	AmpC inh detg	Shiga toxin inh	AmpC inh no detg
COc1ccc(NC(=O)CN(c2cccc(C)c2C)S(=O)(=O)c2ccccc2)cc1OC	nt	nt	-1.4%	nt	nt
CC1CCCN(C(=O)c2ccc(COc3ccccc3Br)cc2)C1 (stereo unspecified)	9.1*	2.6%	-15.0%	15.3	88.2%
CCN(CC)S(=O)(=O)c1ccc(N2CCOCC2)c(NC(=O)c2ccccc2)c1	7.3	-26.6%	-13.4%	-11.8	22.3%
O=c1c2ccccc2nc(/C=C/c2ccccc2)n1CCCO	10.6	-7.0%	-5.4%	6.1	27.5%
O=C(O)c1cccc(NC(=S)N/N=C/c2ccccc2OCc2cccc(Br)c2)c1	8.3	nt	-7.6%	5.7	-53.9%
O=C(CC(=O)N/N=C/c1ccc(O)cc1)N/N=C/c1ccc(O)cc1	-2.2	-0.5%	-0.5%	27.3	-16.4%
O=C(COc1cccnc1[N+](=O)[O-])Nc1ccc2c(c1)CCC2	20.0*	-1.1%	1.6%	11.0	15.3%
CCc1nc(CN2CCN(c3cc(C(F)(F)F)ccn3)CC2)c(C)[nH]1	1.5	0.8%	-8.6%	30.5	0.4%
C1CN(CCN2CCOCC2)CCN1	-3.3	-2.2%	-9.3%	nt	-13.3%
C/C(Cn1nc([N+](=O)[O-])cc1C)=N\NC(=O)c1ccc(C(C)(C)C)cc1	-2.8	9.0%	1.6%	-6.8	-13.0%
COC(=O)c1c(NC(=O)c2cccs2)sc2c1CCC(C)C2 (stereo unspecified)	-3.3	-24.4%	?	34.5	-15.6%
COc1ccc(-c2cc([C@H]3[C@H]4C=CC[C@@H](C)[C@@H]4C(=O)N3Cc3ccccc3)ccc2F)cc1OC	21.6*	?	-2.9%	61.0*	85.7%
Cc1ccc(-n2c3nc(=O)[nH]c(=O)c-3cc3c(C)nn(-c4ccccc4)c32)cc1Cl	nt	nt	3.6%	nt	nt
COc1ccccc1Oc1ccc(NC(=O)c2ccccc2)cc1	28.4*	1.3%	7.3%	46.6	-25.5%
Cc1cccc2c1ncc1c(=O)n(-c3ccccc3)[nH]c12	29.6*	2.2%	-4.5%	90.5*	9.4%
Cc1ccc(O)c(C(=O)CC(=O)c2ccc(Cl)cc2)c1	38.3*	-99.0%	-25.5%	96.4*	-44.7%
CC(=O)Nc1sc(N/N=C/c2ccc(C)cc2)nc1-c1ccc(C)cc1	52.3*	8.3%	2.1%	71.4*	8.3%
O=C(CCc1ccccc1)NCc1ccccc1	20.1	nt	6.1%	21.3	0.4%
Brc1ccc(-c2csc(-c3nc(-c4ccc(Br)s4)cs3)n2)cc1	nt	nt	20.8%	nt	nt
Cc1cccnc1NC(=S)NC(=O)c1cccs1	58.9*	-12.4%	-10.2%	190.6*	-20.2%
O=C(NCCC(=O)N(CCc1ccccc1)Cc1ccccc1)c1ccc([N+](=O)[O-])cc1	nt	nt	-7.2%	nt	15.3%
CCOc1ccc(CN2CCN(Cc3cccn3-c3ncccn3)CC2CCO)cc1 (stereo unspecified)	8.3	3.7%	-4.7%	-1.5	42.2%
CC(C)Cc1cc(C(=O)Nc2ccc3c(c2)OCO3)no1	36.0*	-8.2%	-14.4%	71.6*	-8.8%
CCOc1ccc(/C=C\C(C)=N\O)cc1	38.5*	-2.5%	-4.5%	97.4*	8.1%
COc1ccccc1/C=C/C=C1\Oc2c(ccc(O)c2CN2CCN(CCO)CC2)C1=O	32.2*	28.2%	-5.8%	+	183.6%
SMILES	Cycloheximide cs	NS1 inh	AmpC inh detg	Shiga toxin inh	AmpC inh no detg
Cc1ccc2c(CC(=O)Nc3c(C(=O)c4ccc(C)c(F)c4)oc4ccccc34)coc2c1	nt	nt	-4.6%	nt	nt
COc1ccc(NC(=S)Nc2cc(C)ccn2)c(OC)c1	28.3*	6.8%	?	75.0*	-29.3%
N/C(=N\OC(=O)c1cc(Cl)ccc1Cl)c1ccccn1	25.2*	-56.1%	?	64.2*	-17.2%
O=C(OCc1c(F)cccc1Cl)c1cnc(Cl)c(Cl)c1	-2.9	3.3%	-1.8%	-7.6	-15.9%
Cc1ccc(C2=NN3C(=O)c4ccccc4C3C2)cc1 (stereo unspecified)	55.3*	-3.7%	6.2%	56.6*	-11.7%
CN(C)CCCN1c2ccc3ccccc3c2Sc2cccc(Cl)c21	nt	-7.8%	nt	nt	nt
Cc1ccc(/C=N\NC(=O)COc2ccc(C)cc2[N+](=O)[O-])cc1	19.8	nt	0.4%	15.4	0.5%
CCCC(=O)NCC(c1ccc2c(c1)OCO2)N1CCOCC1 (stereo unspecified)	nt	nt	3.2%	nt	nt
O=C(/C(=C(\[O-])c1ccccc1)[n+]1ccc2ccccc2c1)c1ccc(Cl)cc1	27.9	25.3%	-4.5%	68.2*	-45.0%
CCOc1ccc(N(C)S(=O)(=O)c2ccc(C)c(C(=O)N3CCN(Cc4ccc5c(c4)OCO5)CC3)c2)cc1	nt	nt	nt	nt	265.2%
CCOc1ccc(OCc2ccc(C(=O)N3CCCC(C)C3)cc2)cc1 (stereo unspecified)	41.1*	nt	-8.2%	101.5*	88.8%
O=C(NNC(=O)c1ccccc1OCc1ccc(F)cc1)c1ccccc1O	14.7*	-9.2%	-6.3%	26.8	-42.8%
COc1cccc(/C=C/C(=O)Nc2ccc(OC)nc2)c1	29.8*	-42.9%	-1.1%	88.2*	-30.6%
CCOC(=O)c1ccc2c(c1)N(CC(=O)Nc1ccc(CC)cc1)C(=O)c1ccccc1S2	nt	nt	19.6%	nt	nt
O=C(Nc1ccccc1O)c1ccc(NC(=O)C2CC2)cc1	38.6*	6.5%	-5.9%	82.7*	-31.0%
CC(NC(=O)COC(=O)c1cc(S(=O)(=O)N2CCOCC2)ccc1F)c1ccccc1 (stereo unspecified)	nt	nt	nt	nt	10.9%
Cc1ccc(-n2ncc3c2CCCC3NC(=O)c2ccoc2)cc1C (stereo unspecified)	-2.9	-2.5%	6.4%	-2.8	-20.0%
Cc1ccc(CN(C(=O)Cn2nnc3ccccc32)C(C(=O)NCc2ccco2)c2cccs2)cc1 (stereo unspecified)	18.8*	-26.4%	-12.3%	57.4*	-40.5%
O=C(Nc1ccc(F)c([N+](=O)[O-])c1)c1ccc2c(c1)OCCO2	33.1*	1.0%	-0.5%	54.8*	-12.0%
O=c1cc(COc2ccc(Cl)c(Cl)c2)nc2sccn12	20.0*	1.4%	5.0%	5.7	-11.4%
Cn1nnnc1SCCCNCc1cc(Br)ccc1OCc1ccccc1	nt	nt	12.4%	nt	nt
CC1CCCC(C)N1CCCNC(=O)c1ccc2nc(N3CCOCC3)sc2c1 (stereo unspecified)	4.5	4.5%	-1.5%	3.1	-14.9%
O=C(Nc1ccc(N2CCCCC2)cc1)c1ccc2ccccc2n1	28.8*	-4.3%	-5.9%	77.8*	-26.6%
O=C(CSc1nnc(-c2ccc(F)cc2)o1)c1ccc2c(c1)OCCO2	18.2*	-6.0%	?	9.7	?
CCN(c1ccc(NS(=O)(=O)c2cc(Cl)ccc2Cl)cc1)C(C)C	-3.9	-2.1%	-0.1%	-5.4	-34.3%
N[C@@H]1[C@@H]2[C@@H]3C[C@H]4N(CC[C@@]14C(=O)C(=O)O)CC3=CCO[C@@H]2CC(=O)O	nt	3.5%	nt	nt	nt
Cc1ccc2[nH]c(=O)c3cc(C(=O)NCCCN4CCC(C)CC4)sc3c2c1	nt	nt	14.9%	nt	nt
